# Where “and” joins values, the source holds several entries; their conditions need not be identical. Equal values may be shown once. Values without a mark were called inactive. Inconclusive results are not listed. Calls of active or inactive are those of the source. Calls follow the shape of the dose curve; as a rule, active = well fitted curve in the direction sought with a large enough effect; inconclusive = small, poorly fitted or top-dose-only effect, or another doubt; inactive = no such curve, though single readings can be large; an effect the other way counts as inactive or inconclusive.
# Molecular target: Cytochrome P450 3A4 (Homo sapiens) (UniProt P08684)
# Sequence (P08684 whole entry, looked up): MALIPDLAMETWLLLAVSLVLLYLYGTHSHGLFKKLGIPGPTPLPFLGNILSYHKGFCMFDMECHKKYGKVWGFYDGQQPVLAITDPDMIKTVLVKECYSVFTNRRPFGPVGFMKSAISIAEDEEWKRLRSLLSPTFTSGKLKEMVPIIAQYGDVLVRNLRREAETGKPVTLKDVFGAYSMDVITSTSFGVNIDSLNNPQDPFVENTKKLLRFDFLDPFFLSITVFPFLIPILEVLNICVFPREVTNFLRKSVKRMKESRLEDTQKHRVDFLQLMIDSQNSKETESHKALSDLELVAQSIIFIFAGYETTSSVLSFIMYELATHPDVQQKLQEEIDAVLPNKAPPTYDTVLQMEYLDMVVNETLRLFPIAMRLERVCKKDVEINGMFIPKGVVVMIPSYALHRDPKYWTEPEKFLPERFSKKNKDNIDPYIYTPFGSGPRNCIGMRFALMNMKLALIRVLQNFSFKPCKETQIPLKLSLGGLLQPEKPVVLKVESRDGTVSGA
# Test: qHTS Assay for Inhibitors and Substrates of Cytochrome P450 3A4 (AID 884); also: nearly all actives have a fitted effect of over 50% in size; also: potency is read from the fitted curve at half-maximal effect; as to activity change, negative = inhibition: % is scaled to controls: 0 for no effect and ±100 for the full control effect
# Settings: recombinant CYP3A4, Luciferin-PPXE luminescence; series mostly up to 57.1 µM; activity change, negative = inhibition: at the top concentration
# How it was run: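 Luminescent readout of luciferin produced by CYP3A4 (20 nM) dealkylation of Luciferin-PPXE, 25 uM (its KM). NADPH-driven reaction ran 60 min at RT after 10 min compound preincubation; data scaled to 57 uM ketoconazole as 100% inhibition.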
SMILES,"activity change, negative = inhibition",Potency
COC(=O)C/C=C1\c2ccccc2C(OC)C1C (stereo not given),-21.3% [at 11.4 µM],
CCOC(=O)OCC1C=C[C@H](c2cc(-c3ccccc3)ccc2O)C(c2ccc(C(C)=O)cc2)O1 (stereo not given in full),,3.16 µM (active)
COC(=O)NC(c1cccc(C)c1)[C@@]1(C(=O)OC)CCCC1=O (stereo not given in full),-25.8% [at 11.4 µM],
C=CCc1cccc(C2C(C)CCC3C(=O)N4C(Cc5c([nH]c6ccccc56)C4c4cc(OC)c(OC)c(OC)c4)C(=O)N32)c1 (stereo not given),,3.98 µM (active)
COC(=O)C1C(C)OC(=O)NC1c1ccccc1 (stereo not given),-16.6% [at 11.4 µM],
COC(=O)NC(c1ccc2ccccc2c1)C(C(C)=O)C(=O)OC (stereo not given),-19.4% [at 11.4 µM],
COC1C(O)COC1/C=C/c1ccccc1 (stereo not given),-19.7% [at 11.4 µM],
CC(C)C(=O)NC(=O)C1CCCN1C(=O)/C=C/c1ccccc1 (stereo not given),-10.1% [at 11.4 µM],
COC(=O)NC(c1cccc(F)c1)[C@@]1(C(=O)OC)CCCC1=O (stereo not given in full),-15.7% [at 11.4 µM],
COC(=O)NC(CC(C)=O)c1ccc(Cl)cc1 (stereo not given),-19.1% [at 11.4 µM],
COc1ccc(OC)c(C2OCCC=CC2C)c1 (stereo not given),-16.9% [at 11.4 µM],
O=Cc1ccc(OC2C=CC(c3ccccc3)OC2CO)cc1 (stereo not given),-9.85% [at 11.4 µM],
C=CCc1cccc(C2NC(C(=O)O)CCC2C)c1 (stereo not given),-20.1% [at 11.4 µM],
OCC1OC(c2ccccc2)C=CC1Oc1ccc(C2CCCC2)cc1 (stereo not given),-14.3% [at 11.4 µM],
CC12C=C(/C=C/CCc3ccco3)C(C)(C1)C(CCc1ccco1)CC2=O (stereo not given),-9.62% [at 11.4 µM],
C=CCC1C=CC(OC(=O)OCC)C(COC(=O)OCC)O1 (stereo not given),-26.9% [at 11.4 µM],
O=C1C=C[C@@H](O)[C@@H]2[C@H]3C(=O)N(c4ccc(F)cc4F)C(=O)[C@@H]3CC[C@@H]12,-59.6% [at 11.4 µM],

# Molecular target: Cytochrome P450 3A4 (Homo sapiens) (UniProt P08684)
# Test: qHTS Assay for Activators of Cytochrome P450 3A4 (AID 885); also: nearly all actives have a fitted effect of over 65% in size
# Settings: recombinant CYP3A4, Luciferin-PPXE luminescence, 60 min; series mostly up to 57.1 µM; activity change, positive = activation: at the top concentration
# How it was run: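 CYP3A4 activity: Luciferin-PPXE O-dealkylation, 25uM substrate, 200mM KPO4, RT throughout. Read-out is luciferase luminescence; higher values reflect activation.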
row,SMILES,"activity change, positive = activation"
1,CC(C)=NOCc1cccc(-c2cc(-c3ccccc3)no2)c1,-40.1% [at 11.4 µM]
2,CCCCCCC#CC1C=CC(OC(C)=O)C(COC(C)=O)O1 (stereo not given),-57.5% [at 11.4 µM]
3,C=C/C1=C/Cc2ccccc2C(C[N+](=O)[O-])C(C(=O)OC)(C(=O)OC)C1 (stereo not given),-46.3% [at 11.4 µM]
4,CCCNC(=O)OC[C@@H]1O[C@H](CCO/N=C\c2ccc(C(=O)N3[C@H](c4ccc(C)cc4)[C@@H](C)CC[C@H]3C(=O)OC)cc2)C=C[C@@H]1Oc1ccc(OC)cc1,-51.6% [at 11.4 µM]
5,CCN1C(C)=C(C(=O)OC)C(c2ccccc2)N2C(=O)[C@](O)(C(=O)OC)CC(C#N)=C12 (stereo not given in full),-38.3% [at 11.4 µM]
6,O=Cc1ccc(OC2C=CC(C#Cc3ccccc3)OC2CO)cc1 (stereo not given),-42% [at 11.4 µM]
7,C/C=C/OC(=O)NC(c1cccc(C)c1)[C@@]1(C(=O)OCC)CCCC1=O (stereo not given in full),-48.2% [at 11.4 µM]
8,C=CC[C@@H]1C=C[C@@H](O/N=C\c2ccc(C(=O)N3[C@H](c4ccc(C)cc4)[C@@H](C)CC[C@H]3C(=O)OC)cc2)[C@@H](CO)O1,-42.6% [at 11.4 µM]
9,C/C=C/C1Oc2ccc(OC)cc2N2C(=O)C(C)C(OCOC)C12 (stereo not given),-50.7% [at 11.4 µM]
10,COC(=O)C1=C(C)N(Cc2ccccc2)c2c(C(=O)OC)c(C(=O)OC)c(C(=O)OC)c(=O)n2C1c1ccccc1 (stereo not given),-58.7% [at 11.4 µM] and -55.1% [at 11.4 µM]
11,CC[C@@H](c1ccccc1)n1c(=O)n2n(c1=O)[C@H]1[C@H](O)[C@H]3O[C@@H]3/C(=N/OC/C=C(\C)CCC=C(C)C)[C@@H]1CC2,-40.3% [at 11.4 µM]
12,COC(=O)NC(c1cccs1)C(C(C)=O)C(=O)OC (stereo not given),-34.2% [at 11.4 µM]
13,CC1CCC2C(=O)N3C(CCC(C)[C@@H]3c3ccc(Br)cc3)C(=O)N2C1c1ccc(Br)cc1 (stereo not given in full),-48.7% [at 11.4 µM]
14,CC1Cc2c(COc3ccccc3)nc3c(c2CO1)CN(CCOc1ccccc1)CC3 (stereo not given),-42% [at 11.4 µM]
15,CCCC/C=C/C(NC(=O)c1ccc(C(F)(F)F)cc1)c1ccccc1 (stereo not given),-56.5%
16,CCOC(=O)OCC1OC(c2ccccc2)C=CC1Oc1cccc(N(C)C)c1 (stereo not given),-50.1% [at 11.4 µM]
17,COC(=O)NC(c1ccccc1)C(C(=O)OC)C(=O)OC (stereo not given),-40.4% [at 11.4 µM]
18,COC(=O)C1=C(C)N(Cc2ccccc2)C2=C(C(C)=O)C[C@@](O)(C(=O)OC)C(=O)N2C1c1ccccc1 (stereo not given in full),-45.3% [at 11.4 µM] and -48.2% [at 11.4 µM]
19,COCOc1cc(OC)ccc1C(=O)/C=C\c1ccc2c(c1)OCO2,-101% [at 11.4 µM]
20,COC(C1CCCCC1)C(C)C(OCc1cccc(Br)c1)C(C)CO (stereo not given),-47.3% [at 11.4 µM]
21,CO[C@H]1COC(=O)C/C=C\[C@H](C)[C@@H](OC)COC(=O)[C@@H](C)COC(=O)C/C=C\[C@@H]1C,-56.2% [at 11.4 µM]
22,COC(=O)C/C=C/C(C)C(OCc1cccc(Br)c1)C(C)C(OC)C1CCCCC1 (stereo not given),-58% [at 11.4 µM]
23,COC(c1ccccc1Br)C(C)/C=C/CCO (stereo not given),-47.9% [at 11.4 µM]
